From PubChem BioAssay
Active and inactive are the calls of the source.

Columns and labels:
[1] = binders of probe aFSTL3 on microarray, primary screen, stem cell growth factor project, biochemical, small-molecule microarray, fluorescence 635/667 (AID 1064); conditions: higher = more signal;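 note: measures binding of the biotinylated anti-FSTL3 antibody to printed compounds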
[2] = binders from COS7 lysate, DM2A8 probe, primary screen, torsin A project, cell lysate, small-molecule microarray, fluorescence 635/667 (AID 1065); conditions: higher = more signal, COS7 lysate expressing mutant human TOR1A
[3] = binders of probe aFGF2 on microarray, primary screen, stem cell growth factor project, biochemical, small-molecule microarray, fluorescence 635/667 (AID 1067); conditions: higher = more signal;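 note: measures binding of biotinylated aFGF2 protein to printed compounds on slides; z-score merges feature fluorescence and signal-to-noise across triplicate slides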
[4] = binders of probe aFGF10 on microarray, primary screen, stem cell growth factor project, biochemical, small-molecule microarray, fluorescence 635/667 (AID 1071); conditions: higher = more signal;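 note: score merges 667 nm spot intensity and signal to noise from triplicate slides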
[5] = biological target: Neurogenic locus notch homolog protein 2 (Homo sapiens) (UniProt Q04721); test: Notch2 binders on small-molecule microarrays, primary screen, biochemical, small-molecule microarray, 635 nm fluorescence, stem cell growth factors (AID 1073); conditions: Notch2 binding, higher = more signal
Neurogenic locus notch homolog protein 2 (Homo sapiens), sequence (Q04721 whole entry, looked up, canonical isoform): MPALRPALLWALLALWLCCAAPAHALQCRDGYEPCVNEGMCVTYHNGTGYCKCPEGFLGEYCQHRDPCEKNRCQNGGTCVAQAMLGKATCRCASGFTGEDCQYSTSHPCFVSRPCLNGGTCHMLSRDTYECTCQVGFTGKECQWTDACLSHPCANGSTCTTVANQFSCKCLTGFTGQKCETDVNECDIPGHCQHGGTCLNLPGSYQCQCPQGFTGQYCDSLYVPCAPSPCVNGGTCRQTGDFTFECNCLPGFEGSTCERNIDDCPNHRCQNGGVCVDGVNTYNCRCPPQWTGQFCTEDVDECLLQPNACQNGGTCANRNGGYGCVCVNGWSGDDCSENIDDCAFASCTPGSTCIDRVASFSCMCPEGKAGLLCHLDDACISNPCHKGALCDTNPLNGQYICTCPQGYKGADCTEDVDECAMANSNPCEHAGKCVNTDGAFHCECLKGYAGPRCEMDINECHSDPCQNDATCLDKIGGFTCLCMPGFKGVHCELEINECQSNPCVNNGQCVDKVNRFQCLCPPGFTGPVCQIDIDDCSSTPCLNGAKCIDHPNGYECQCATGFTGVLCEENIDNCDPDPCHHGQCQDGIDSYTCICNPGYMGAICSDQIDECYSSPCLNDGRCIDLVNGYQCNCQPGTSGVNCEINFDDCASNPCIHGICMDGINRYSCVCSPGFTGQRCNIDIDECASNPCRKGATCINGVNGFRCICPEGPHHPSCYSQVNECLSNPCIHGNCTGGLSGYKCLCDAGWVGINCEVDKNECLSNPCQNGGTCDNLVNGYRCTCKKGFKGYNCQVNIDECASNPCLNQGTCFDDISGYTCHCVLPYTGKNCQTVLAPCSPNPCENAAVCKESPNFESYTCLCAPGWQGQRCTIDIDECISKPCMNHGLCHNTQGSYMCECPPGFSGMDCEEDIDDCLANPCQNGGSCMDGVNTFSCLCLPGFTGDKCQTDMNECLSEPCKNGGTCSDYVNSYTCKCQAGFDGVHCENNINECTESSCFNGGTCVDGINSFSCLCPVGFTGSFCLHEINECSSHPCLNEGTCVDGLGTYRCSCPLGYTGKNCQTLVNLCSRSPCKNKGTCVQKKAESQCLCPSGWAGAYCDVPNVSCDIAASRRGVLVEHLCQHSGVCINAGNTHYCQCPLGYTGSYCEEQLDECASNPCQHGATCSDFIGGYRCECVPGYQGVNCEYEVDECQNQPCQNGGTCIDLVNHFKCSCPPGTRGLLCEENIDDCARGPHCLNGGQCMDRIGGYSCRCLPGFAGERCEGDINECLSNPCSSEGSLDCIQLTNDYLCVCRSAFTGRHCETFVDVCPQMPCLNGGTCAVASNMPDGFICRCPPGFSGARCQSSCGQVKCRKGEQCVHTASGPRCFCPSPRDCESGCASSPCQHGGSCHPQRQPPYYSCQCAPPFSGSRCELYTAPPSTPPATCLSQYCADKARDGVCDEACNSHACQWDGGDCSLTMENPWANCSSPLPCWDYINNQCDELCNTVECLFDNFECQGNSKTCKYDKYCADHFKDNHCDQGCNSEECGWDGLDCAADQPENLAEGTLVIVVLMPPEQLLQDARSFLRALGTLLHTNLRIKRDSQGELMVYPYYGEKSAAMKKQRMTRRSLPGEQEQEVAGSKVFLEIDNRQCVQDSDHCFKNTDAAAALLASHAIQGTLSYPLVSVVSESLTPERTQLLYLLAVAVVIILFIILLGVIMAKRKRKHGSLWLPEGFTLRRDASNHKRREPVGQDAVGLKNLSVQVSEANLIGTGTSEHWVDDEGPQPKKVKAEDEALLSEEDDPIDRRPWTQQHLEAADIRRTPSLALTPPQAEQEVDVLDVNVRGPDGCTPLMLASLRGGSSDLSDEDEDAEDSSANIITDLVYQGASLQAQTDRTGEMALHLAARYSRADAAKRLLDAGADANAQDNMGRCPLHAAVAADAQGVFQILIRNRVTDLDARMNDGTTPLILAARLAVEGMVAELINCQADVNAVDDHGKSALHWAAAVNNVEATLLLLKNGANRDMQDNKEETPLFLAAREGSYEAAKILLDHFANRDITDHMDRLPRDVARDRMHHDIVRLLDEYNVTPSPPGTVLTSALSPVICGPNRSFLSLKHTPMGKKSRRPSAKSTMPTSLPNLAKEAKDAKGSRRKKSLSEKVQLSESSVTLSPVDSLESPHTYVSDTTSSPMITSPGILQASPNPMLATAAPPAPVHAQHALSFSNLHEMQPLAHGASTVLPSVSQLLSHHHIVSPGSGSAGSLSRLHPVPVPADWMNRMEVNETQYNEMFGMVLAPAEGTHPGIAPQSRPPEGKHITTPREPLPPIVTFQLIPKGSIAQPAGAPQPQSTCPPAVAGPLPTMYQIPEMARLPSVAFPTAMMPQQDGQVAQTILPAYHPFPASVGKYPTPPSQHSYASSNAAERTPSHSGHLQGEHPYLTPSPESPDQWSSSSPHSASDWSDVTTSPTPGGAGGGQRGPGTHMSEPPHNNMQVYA

[6] = biological target: Pro-neuregulin-1, membrane-bound isoform (Homo sapiens) (UniProt Q02297); test: NRG1 binders on small-molecule microarrays, primary screen, psychiatric disease protein project, biochemical, small-molecule microarray, fluorescence 635/667 (AID 1075); conditions: NRG1 binding, 635 nm fluorescence, higher = more signal;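 note: score combines 667 nm spot fluorescence with signal to noise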
Pro-neuregulin-1, membrane-bound isoform (Homo sapiens), sequence (Q02297 whole entry, looked up, the tested form may be a part, canonical isoform): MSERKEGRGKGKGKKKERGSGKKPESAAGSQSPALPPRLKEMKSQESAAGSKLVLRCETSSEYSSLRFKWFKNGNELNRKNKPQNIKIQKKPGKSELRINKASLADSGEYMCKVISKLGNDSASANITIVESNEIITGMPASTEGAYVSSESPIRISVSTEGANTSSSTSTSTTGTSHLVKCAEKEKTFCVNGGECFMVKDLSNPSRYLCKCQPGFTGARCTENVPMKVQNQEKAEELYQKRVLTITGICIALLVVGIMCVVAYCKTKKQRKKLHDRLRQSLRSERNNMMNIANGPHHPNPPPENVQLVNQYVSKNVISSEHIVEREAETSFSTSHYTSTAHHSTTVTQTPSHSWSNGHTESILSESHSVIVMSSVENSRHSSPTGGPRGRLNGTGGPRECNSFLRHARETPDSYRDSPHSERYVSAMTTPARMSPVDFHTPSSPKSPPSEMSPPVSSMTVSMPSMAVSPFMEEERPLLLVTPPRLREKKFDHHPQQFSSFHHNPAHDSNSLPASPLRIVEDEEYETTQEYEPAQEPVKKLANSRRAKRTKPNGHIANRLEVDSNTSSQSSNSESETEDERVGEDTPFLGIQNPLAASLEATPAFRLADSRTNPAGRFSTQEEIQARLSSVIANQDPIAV

[7] = test system: Neuregulin-1 EGF-like domain; test: binders of neuregulin-1 EGF-like domain, primary screen, biochemical, small-molecule microarray, 635 nm fluorescence (AID 1081); conditions: small-molecule microarray binding, higher = more signal;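 note: binding of the protein to compounds printed on small-molecule microarray slides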
[8] = FRG1 promoter luciferase signal modulators, primary screen, FRG1 inhibition for FSHD, cell-based, C2C12 myotubes, firefly/Renilla luciferase, luminescence (AID 1084); conditions: higher = more signal, called active from +8 up or from −8 down
[9] = binders of probe aFST on microarray, primary screen, stem cell growth factor project, biochemical, small-molecule microarray, fluorescence 635/667 (AID 1086); conditions: higher = more signal;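 note: score merges 667 nm fluorescence with signal-to-noise of each printed compound spot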
[10] = binders of probe aHhip on microarray, primary screen, stem cell growth factor project, biochemical, small-molecule microarray, fluorescence 635/667 (AID 1087); conditions: higher = more signal;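 note: score merges spot fluorescence at 667nm with spot signal to noise ratio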

Work on `COCCOC(=O)N1C(=O)[C@@]2(c3cc(C#CC4=CCCCC4)ccc31)[C@H](C(=O)N1CCc3cc(OC)c(OC)cc3C1)[C@H]1C(=O)O[C@H](c3ccccc3)[C@H](c3ccccc3)N1[C@@H]2c1ccccc1OCCO` yielded a composite z-score [1] of 0.243, a composite z-score [2] of 0.0781 and a composite z-score [3] of -0.0867. It also gave a composite z-score [4] of -0.205, a composite z-score [5] of 0.138 and a composite z-score [6] of -0.442. For the same compound, the composite z-score [7] was 1.06, the z-score [8] was 0.801 (inactive) and the composite z-score [9] was 0.186. For the same compound, the composite z-score [10] was -0.0645.

For `COc1ccc(C(O)C2C=CC3C(=O)NC(=O)C3N2Nc2ccccn2)cc1OCc1ccccc1` (stereo not given), the composite z-score [1] was -0.202, the composite z-score [2] was -0.0593 and the composite z-score [3] was -0.0226. For the same compound, the composite z-score [4] was 0.177, the composite z-score [5] was 1.27 and the composite z-score [6] was 1.71. The composite z-score [7] was 0.666, the z-score [8] was 0.387 (inactive) and the composite z-score [9] was 0.216. The composite z-score [10] was 3.69.

Compound `COC(=O)c1ccc(OC)c(/C=C\CC(OC(C)=O)c2ccccc2)c1` (stereo not given) has a composite z-score [1] of 0.428, a composite z-score [2] of -0.284 and a composite z-score [3] of -0.138. It also gave a composite z-score [4] of 0.229, a composite z-score [5] of 1.2 and a composite z-score [6] of 0.993. For the same compound, the composite z-score [7] was 0.971, the z-score [8] was -1.21 (inactive) and the composite z-score [9] was -0.405. For the same compound, the composite z-score [10] was 0.206.

`CC(C)C[C@@H]1NC(=O)[C@@H]2C[C@H](C(=O)NCCCCCC[N+](C)(C)C)[C@H](c3ccc(O)cc3)N2C1=O` gave a composite z-score [1] of -0.0515, a composite z-score [2] of 0.349 and a composite z-score [3] of -0.112. The composite z-score [4] was 0.154, the composite z-score [5] was -0.344 and the composite z-score [6] was 1.57. The composite z-score [7] was 1.46, the z-score [8] was 1.97 (inactive) and the composite z-score [9] was 0.0819. The composite z-score [10] was -0.271.

For `COCCOC(=O)N1C(=O)[C@@]2(c3cc(C#CCNC(N)=O)ccc31)[C@H](c1ccc(OCCO)cc1)N1[C@H](c3ccccc3)[C@H](c3ccccc3)OC(=O)[C@H]1[C@@H]2C(=O)N1CCc2cc(OC)c(OC)cc2C1`, the composite z-score [1] was 0.187, the composite z-score [2] was -0.0389 and the composite z-score [3] was -0.051. It also gave a composite z-score [4] of 0.164, a composite z-score [5] of 0.638 and a composite z-score [6] of 0.156. The composite z-score [7] was 0.371, the z-score [8] was 1.08 (inactive) and the composite z-score [9] was 0.883. The composite z-score [10] was 0.327.

With `COC(=O)[C@@]1(Cc2ccccc2)[C@H]2c3cc(C(=O)N(C)C)n(Cc4c(-c5ccccc5)noc4C)c3C[C@H]2CN1C(=O)c1ccccc1` the composite z-score [1] was 0.948, the composite z-score [2] was -0.287 and the composite z-score [3] was 0.308. The composite z-score [4] was 0.346, the composite z-score [5] was 1.66 and the composite z-score [6] was 1.81. For the same compound, the composite z-score [7] was 1.24, the z-score [8] was 1.6 (inactive) and the composite z-score [9] was 1.41. It also gave a composite z-score [10] of 0.162.

Compound `Cc1cc(C)cc(N2C(=O)CS(=O)(=O)C2c2cccc([N+](=O)[O-])c2)c1` (stereo not given) has a composite z-score [1] of 0.228, a composite z-score [2] of 0.661 and a composite z-score [3] of 0.245. For the same compound, the composite z-score [4] was 0.366, the composite z-score [5] was 1.17 and the composite z-score [6] was 1.63. For the same compound, the composite z-score [7] was 1.04, the z-score [8] was -1.47 (inactive) and the composite z-score [9] was 1.18. It also gave a composite z-score [10] of 1.53.
